SMILES strings stand for the structures. Results filed as inconclusive are left out. Where a call stands in place of a potency, no number is given. Active and inactive are the calls of the source. Calls follow the shape of the dose curve; as a rule, active = well fitted curve in the direction sought with a large enough effect; inconclusive = small, poorly fitted or top-dose-only effect, or another doubt; inactive = no such curve, though single readings can be large; an effect the other way counts as inactive or inconclusive.
Potency is read from the fitted curve at half-maximal effect.

The first assay is described as follows: qHTS to identify inhibitors of the type 1 interferon - major histocompatibility complex class I in skeletal muscle: primary screen against the NCATS Pharmaceutical Collection (AID 1347407).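 Also: luminescence of HiBiT knocked into endogenous HLA-B as interferon-induced MHC class I level.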 The following applies: human skeletal muscle cells, IFN-b-induced MHC-I HiBiT luminescence, 24 h; series mostly up to 45.9 µM. In short, it runs like this:
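Immortalized human myoblasts (C25cl48) with HiBiT knocked into endogenous HLA-B*08:01 were stimulated with 4.0 ng/ml IFN-beta and treated with compounds ([…] top 46 uM) for 24 hrs at 37 C. HiBiT lytic luminescence read.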
(In general: In qHTS, concentration-response curves come from the screen itself.)
As to `C[C@@H]1C[C@@H]([C@H](O)CC2CC(=O)NC(=O)C2)C(=O)[C@@H](C)C1`, the Potency was 0.374 µM (active).

For `Clc1ccc(C(OCCN2CCCCC2)c2ccccc2)cc1` (stereo not given), the Potency result was “inactive”.

In the case of `C[C@@H]1O[C@@H](O[C@@H]2C=C3CC[C@@H]4[C@H](CC[C@]5(C)[C@@H](c6ccc(=O)oc6)CC[C@]45O)[C@@]3(C)CC2)[C@H](O)[C@H](O)[C@H]1O`, the Potency is 0.0033 µM (active).

Take `CN1C2CCC(C)(C)C1CC(OC(=O)C(O)(c1cccs1)c1cccs1)C2` (stereo not given): the Potency result was “inactive”.

Consider `CCCCCCCCC(=O)NCc1ccc(O)c(OC)c1`, for which the Potency entry is “inactive”.

Turning to `CC(Cc1ccccc1)NCCCCl` (stereo not given), the Potency entry is “inactive”.

For `C[N+](C)(C)CCOC(=O)C(O)(c1ccccc1)c1ccccc1`, the Potency entry was “inactive”.

In the case of `CCc1ccc(C2CCNCC2)cc1`, the Potency result was “inactive”.

On to `CCCN(CCC)CCc1c[nH]c2ccccc12`, for which the Potency result was “inactive”.

Turning to `N#Cc1nn(-c2c(Cl)cc(C(F)(F)F)cc2Cl)c(N)c1S(=O)C(F)(F)F` (stereo not given), the Potency entry is “inactive”.

As to `Clc1ccc(CO/N=C(\Cn2ccnc2)c2ccc(Cl)cc2Cl)c(Cl)c1`, the Potency entry is “inactive”.

Turning to `Nc1ccccc1C(=O)OCC(O)CO` (stereo not given), the Potency result was “inactive”.

`CCC1(c2ccccc2)CCC(=O)NC1=O` (stereo not given): the Potency entry was “inactive”.

As to `CC(CC(C(N)=O)(c1ccccc1)c1ccccc1)N(C)C` (stereo not given), the Potency result was “inactive”.

`CN(C)CCc1c[nH]c2cccc(O)c12`: the Potency entry is “inactive”.

As for `O=C1CN2CCOC2(c2ccccc2Cl)c2cc(Cl)ccc2N1` (stereo not given), the Potency result was “inactive”.

Regarding `CN(C)C(=O)Oc1cc(OC(=O)N(C)C)cc(C(O)CNC(C)(C)C)c1` (stereo not given), the Potency result is “inactive”.

Consider `c1ccc2nc(N3CCNCC3)ccc2c1`, for which the Potency result was “inactive”.

As to `NC(=O)OCCCc1ccccc1`, the Potency entry was “inactive”.

Regarding `CC(C)=CCN1CC[C@@]2(C)c3cc(O)ccc3C[C@@H]1[C@@H]2C`, the Potency entry is “inactive”.

For `CCCCC1C(=O)NC(=O)N(C2CCCCC2)C1=O` (stereo not given), the Potency entry was “inactive”.

In the case of `COc1ccc2c(C(=O)c3ccc(Cl)cc3)c(C)n(CC(=O)O)c2c1`, the Potency entry was “inactive”.

Consider `C[C@]12CC[C@H](O)CC1=CC[C@@H]1[C@@H]2CC[C@]2(C)C(=O)CC[C@@H]12`, for which the Potency result was “inactive”.

For `C[C@@H]1CC[C@H]2[C@@H](C)C(=O)O[C@@H]3O[C@@]4(C)CC[C@@H]1[C@]32OO4`, the Potency result was “inactive”.

Regarding `C=CCN1CC[C@]23CCCC[C@H]2[C@H]1Cc1ccc(O)cc13`, the Potency result is “inactive”.

Turning to `CN1C(=O)CN=C(c2ccccc2)c2cc([N+](=O)[O-])ccc21`, the Potency entry was “inactive”.

In the case of `C[C@H]1C(=O)O[C@@H]2CCN3CC=C(COC(=O)[C@](C)(O)[C@]1(C)O)[C@H]23`, the Potency entry is “inactive”.

As for `CNC(C)Cc1ccccc1OC` (stereo not given), the Potency result is “inactive”.

Regarding `C[N+]1(CCC(C(N)=O)(c2ccccc2)c2ccccc2)CCCCC1`, the Potency entry is “inactive”.

On to `CC[n+]1c(-c2ccccc2)c2cc(N)ccc2c2ccc(N)cc21`, for which the Potency result was “inactive”.

In the case of `CC(C)[N+](C)(CCC(C(N)=O)(c1ccccc1)c1ccccc1)C(C)C`, the Potency entry was “inactive”.

For the compound `COc1ccc(CN2CCNCC2)c(OC)c1OC`, the Potency entry was “inactive”.

Turning to `COc1cc(C[C@@H](C)N)c(OC)cc1C`, the Potency result is “inactive”.

Take `CC(C)C(Br)C(=O)NC(N)=O` (stereo not given): the Potency result was “inactive”.

In the case of `O=C(CBr)Nc1ccc(Cl)cc1C(=O)c1ccccc1F`, the Potency entry was “inactive”.

For `COc1cc(CC(C)N)c(OC)cc1Br` (stereo not given), the Potency result was “inactive”.

The nature of another assay: qHTS to identify inhibitors of the type 1 interferon - major histocompatibility complex class I in skeletal muscle: primary screen against the NCATS Mechanism Interrogation Plate v5.0 (MIPE) Libary (AID 1347411). Also: nearly all actives have a fitted effect of over 65% in size. The following applies: iHSKM cells + IFN-b, HiBiT-tagged MHC-I luminescence, 24 h; series mostly up to 45.8 µM. In outline:
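Immortalized human myoblasts (C25cl48) with HiBit knocked into endogenous HLA-B*08:01 were stimulated with 4 ng/ml IFN-beta and given compounds in 11-point 1:3 titration from 46 uM. After 24 h at 37 C, lytic HiBiT luminescence was read.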
Take `C[C@@H]1C[C@@H]([C@H](O)CC2CC(=O)NC(=O)C2)C(=O)[C@@H](C)C1`: the Potency is 0.262 µM (active).

Take `C[C@@H]1O[C@@H](O[C@@H]2C=C3CC[C@@H]4[C@H](CC[C@]5(C)[C@@H](c6ccc(=O)oc6)CC[C@]45O)[C@@]3(C)CC2)[C@H](O)[C@H](O)[C@H]1O`: the Potency is 0.0074 µM (active).

As for `C[C@]12CC[C@H](O)CC1=CC[C@@H]1[C@@H]2CC[C@]2(C)C(=O)CC[C@@H]12`, the Potency result is “inactive”.

In the case of `C[C@@H]1CC[C@H]2[C@@H](C)C(=O)O[C@@H]3O[C@@]4(C)CC[C@@H]1[C@]32OO4`, the Potency result is “inactive”.

Values taken from PubChem BioAssay (NCATS).
